Only some compounds are listed: those with a hit (about 2.2% of all), similar ones and a draw of the others.
Mito fusion yeast: inhibitors of mitochondrial division or activators of mitochondrial fusion. S. cerevisiae fusion-defective mutant growth rescue, CellTiterGlo 48 h. Potency, µM (highest dose often 46.1 µM), actives largely listed as activators. 0.23% of 320,000 active; further: nearly all actives have a fitted effect of over 45% in size
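Compounds are tested for their ability to restore growth of mitochondrial fusion-defective yeast strains at non-permissive 37C in YPEG medium over 48 hours. Viability is quantified by luciferase luminescence.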
Abeta yeast res: compounds reversing amyloid beta toxicity in yeast; yeast expressing A-beta42, growth rescue, OD600, 48 h; response scale: 0% DMSO, 100% iron-clioquinol control; Potency, µM (top dose mostly 46.1 µM), most hits filed as activators; 0.063% of 410,000 active; further: nearly all actives have a fitted effect of over 55% in size
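Yeast growth medium received pinned compounds, then yeast cells expressing toxic A-beta were added; plates incubated at 30 C for 48 hr. Growth read as absorbance at 600 nm, normalized to DMSO and equimolar FeCl3 plus clioquinol controls.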
aSyn rescue: alpha-synuclein toxicity inhibition in yeast; 0.14% of 370,000 active; Potency, µM (highest dose often 46.1 µM), usual class: activators; Yeast expressing alpha-synuclein, growth rescue, BacTiter-Glo, 24 h; further: nearly all actives have a fitted effect of over 65% in size
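Galactose-induced alpha-syn yeast (OD600=0.02, raffinose-pregrown) + pinned cpd, 24 hr, 30 deg C; growth by BacTiter-Glo luminescence. Growth restoration scores as activation.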
TDP-43 yeast inh: inhibitors of TDP-43 toxicity in yeast; TDP-43 expressing yeast growth rescue, BacTiter-Glo, 24 h; AID 652104; Potency, µM (highest dose often 46.1 µM), most hits filed as activators; 1.8% of 410,000 active; further: nearly all actives have a fitted effect of over 50% in size
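Readout is BacTiter-Glo luminescence of cell growth, so inhibitors register as activators. TDP-43-expressing yeast at OD600=0.02 in galactose medium, after raffinose pregrowth to mid-log, were incubated with compound for 24 hr at 30 deg C.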
FUS suppressor: rescues growth of FUS-expressing yeast; S. cerevisiae FUS-expressing, growth rescue, OD600, 24 h; Potency, µM (top dose mostly 76.6 µM), actives largely listed as activators; 0.24% of 390,000 active; further: nearly all actives have a fitted effect of over 55% in size
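Restored growth of FUS-toxic S. cerevisiae, read as 600 nm absorbance after 24 h at 30C in galactose medium (starting OD 0.005). Controls CP55940 and DMSO.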
Numbers stand for hits; - = inactive; ? = inconclusive; . = no result shown; [ ] = remark or other dose. The call rests on the fitted dose curve; in most records, active means well fitted curve in the direction sought with a large enough effect; inconclusive means small, poorly fitted or top-dose-only effect, or another doubt; inactive means no such curve, though single readings can be large; an effect the other way counts as inactive or inconclusive.

SMILES	Mito fusion yeast	Abeta yeast res	aSyn rescue	TDP-43 yeast inh	FUS suppressor
COc1ccc(/C=C/c2nc(N)nc(-c3ccccc3O)n2)cc1OC	-	-	-	16µM	.
COc1ccccc1N1CCN(C(=O)Nc2cccc(C)c2)CC1	-	-[9.22 µM]	-	?	-
COC(=O)CCS(=O)(=O)c1nc(-c2ccccc2)cc(C(F)(F)F)n1	-	-	-	?	-
COC(=O)CCc1c[nH]c2ccc([N+](=O)[O-])cc12	.	-	-	-	-
Cc1cccc(Nc2nc(N)c([N+](=O)[O-])c(NCc3ccco3)n2)c1	?	-	-	14µM	?
Fc1ccc(-c2noc3ncnc(N4CCN(c5ccccc5)CC4)c23)cc1	.	-	-	25µM	-
CCCN1CCN(CCCNC(=O)Cn2c(-c3cccs3)cc3ccccc32)CC1	.	-	.	-	-
Cc1cccc(N2CCN(C(=O)C3CCN(C(=O)c4cc5sccc5n4C)CC3)CC2)c1C	.	?	.	35µM	?
N/C(Cc1ccc([N+](=O)[O-])cc1)=N\OC(=O)c1ccc2ccccc2c1	-	-	-	11µM	-
O=C(CN1CCc2ccccc2C1)Nc1ccc(OC(F)(F)F)cc1	-	-	-	-	-
CCOC(=O)c1cccc(N/C=C/C(=O)c2ccc(OC)c(OC)c2)c1	-	-	14µM	?	-
CCOc1ccc(NC(=O)c2cn3c4c(ccc(Cl)c4c2=O)OC(C)C3)cc1 (configuration not stated)	.	-	.	-	-
C=CCNC(=O)N1CCc2[nH]c3ccc(F)cc3c2C1	-	-	-	-	-
CC(c1ccccc1)N1CCn2c(nc3cc(NC(=O)NC4CCCCC4)ccc32)C1 (configuration not stated)	-	-	-	-	11.2µM
Cc1ccc2nc(-c3cccc(Br)c3)cc(C(=O)NC3=NCCS3)c2c1	-	-	-	20µM	-
COc1ccc2nc(NC(=O)c3ccc(S(=O)(=O)N4CCC(C)CC4)cc3)sc2c1	.	-	-	-	-
COc1cc(CC(=O)C(=O)O)oc(=O)c1	.	-	-	-	-
COc1ccccc1N1CCN(C(=O)Nc2ccc([N+](=O)[O-])cc2)CC1	-	-	-	14µM	-
O=C(COc1cccc2cccnc12)N/N=C/c1ccccc1O	-	-	-	-	-
Cc1ccc2nc(-c3ccc(NC(=O)CSc4nnc(Cc5cccs5)n4C)cc3)sc2c1	.	.	.	.	-
COc1cccc(Cn2c(SCC(=O)N(C)c3ccccc3)nc3ccccc32)c1	.	-	.	17.8µM	?
CC1(C)Nc2cccc3c(N=Nc4ccc(N=Nc5ccccc5)c5ccccc45)ccc(c23)N1	.	.	-	.	.
Cc1cc(NC(=O)c2ccccc2Cl)no1	-	-	-	-	-
COc1ccccc1CNC(=O)CN1C(=O)NC2(CCOc3ccccc32)C1=O (configuration not stated)	.	-	-	-	-
OC[C@@H]1CC[C@@H](Cc2ccc(-c3ccccc3)cc2)O1	.	-	18µM	11µM	-
SMILES	Mito fusion yeast	Abeta yeast res	aSyn rescue	TDP-43 yeast inh	FUS suppressor
CN(C)S(=O)(=O)c1cccc(NC(=O)CSc2nc3ccccc3n2-c2ccccc2)c1	-	-	-	-	.
O=C(NCCCc1ccccc1)[C@H](Cc1c[nH]c2ccccc12)NC1(C(=O)NCCc2c[nH]c3ccccc23)CCOCC1	.	.	.	.	22µM
COc1ccccc1-c1c(C#N)c(N)nc2c1CCc1ccccc1-2	?	-	-	20µM	?
COc1cc(-c2nc(CN3CCN(C(=O)c4ccco4)CC3)c(C)o2)ccc1F	-	-	-	-	-
c1ccc(OCCNc2ccn3nc(-c4cccs4)cc3n2)cc1	.	-	-	14.1µM	-
O=C(COC(=O)c1cccnc1Cl)c1cccc(Cl)c1	-	-	.	11µM	-
Nc1ccc(C#Cc2ccc3c(=O)c4ccccc4oc3c2)cc1	-	-	-	35µM	-
O=C(N/N=C\c1ccc([N+](=O)[O-])s1)C1COc2ccccc2O1 (configuration not stated)	-	-	-	3.5µM	-
CCOC(=O)C1CCCN(S(=O)(=O)c2ccc3c(c2)CC(C)N3C(=O)C2CC2)C1 (configuration not stated)	-	-	-	-	-
COc1ccc(CNc2ccc(C)cc2)cc1Br	-	-	-	18µM	-
Cc1ccc(NC(=O)c2ccccc2)cc1C	-	-	-	-	-
C=CCNc1nc2cc(-c3cccc(Cl)c3)sc2c(=O)n1C	.	-	-	-	-
O=C(NCCCN1CCCCCC1)c1ccc2c(c1)sc1nc(-c3ccccc3)cn12	.	-	.	-	-
Cc1cccc(N2C(=O)C(CC(=O)Nc3cccc(F)c3)N(Cc3cccs3)C2=O)c1 (configuration not stated)	.	-	.	-	?
CCOC(=O)c1ccc(N2C(=O)c3n[nH]c(-c4cccs4)c3C2c2ccc(C(C)(C)C)cc2)cc1 (configuration not stated)	.	-	.	-	-
CCc1ccc(CNC(=O)c2cnc3sc4cc(OC)ccc4n3c2=O)cc1	.	-	.	-	-
Cc1ccc(C)c(-c2nnc(NC(=O)COc3ccccc3)o2)c1	?	-	11.2µM	14.1µM	-
CSCCC(NC(=O)COc1ccccc1)C(=O)NCCOc1ccc(C)cc1 (configuration not stated)	-	-	-	-	.
C[C@H]1CN([C@@H](C)CO)C(=O)CCCn2cc(nn2)CO[C@@H]1CN(C)C(=O)Nc1ccc(C(F)(F)F)cc1	.	-	-	-	-
CN(C)c1ccc(NC(=O)CSc2nc3ccccc3c(=O)n2C2CCCCC2)cc1	-	-	-	-	?
Cc1c(Cl)ccc2sc(N3CCN(C(=O)c4ccco4)CC3)nc12	.	-	.	32µM	?
COc1ccc(N2CC(C)(C)[C@H](CC(=O)Nc3ccccc3)C2=O)cc1	.	-	-	-	-
CC(=O)[C@H]1CC[C@H]2[C@@H]3CC=C4C[C@@H](O)CC[C@]4(C)[C@H]3CC[C@]12C	-	-	-	-	-
CCCCOc1ccc(S(=O)(=O)NC(=O)C2(C)CCN2C(=O)c2cccc(F)c2)cc1 (configuration not stated)	.	-	-	-	?
O=C(N/N=C\c1ccc([N+](=O)[O-])o1)C1COc2ccccc2O1 (configuration not stated)	-	-	-	?	-
